D3 ag = activates the human D3 dopamine receptor; 410,000 compounds, 0.58% hits; P35462; D3R DiscoveRx beta-arrestin cells, luminescence, 90 min; max activation, %; AID 652048; in the data active = max activation above about 30%
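Agonist mode: compounds and dopamine controls were applied to plated cells for 90 min at 37 degrees C after an overnight attachment at 1500 cells/well. Luminescent read-out followed 30 - 60 minutes at room temperature with DiscoveRx detection reagent.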
IL-1B inflam inh = inflammasome signaling inhibition, IL-1 beta readout. THP-1 LPS/ATP IL-1B secretion, AlphaLISA, 16 h; active compounds read low. activity change, % at 57.5 µM. 360,000 compounds, 4.7% hits. AID 743279; in the data active = activity change below about -50%; inconclusive = mostly about -30% to -49%
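THP-1 cells pretreated 1 hr with compounds (up to 57.5 uM final), then stimulated with LPS (250 ng/mL final) plus ATP (1.25 mM final); secreted IL-1B measured by AlphaLISA after 16 hr, decreased signal indicating inhibition.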
ClpP mod = qHTS Assay for Activators of ClpP; ATP-dependent Clp protease proteolytic subunit (Bacillus subtilis (strain 168)), P80244; purified B. subtilis ClpP, FRET peptide cleavage, 20 min; Potency, µM (highest dose often 57.5 µM); 340,000 compounds, 1.9% hits; active = well fitted falling curve with a large enough effect; inconclusive = small, poorly fitted or top-dose-only effect; inactive = no such curve, though single readings can be large or run the other way; note: the source files actives as falling curves though it sought activators and does not explain the sign; nearly all actives have a fitted effect of over 65% in size
Target sequence (P80244 whole entry, looked up): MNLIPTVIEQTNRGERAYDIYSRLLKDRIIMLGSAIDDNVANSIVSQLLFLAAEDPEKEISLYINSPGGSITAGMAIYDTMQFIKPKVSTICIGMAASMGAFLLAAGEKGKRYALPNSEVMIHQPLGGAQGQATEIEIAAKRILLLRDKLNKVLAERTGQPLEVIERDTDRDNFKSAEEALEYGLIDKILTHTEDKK
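FRET quenching reversal measured ClpP activation: 10 microg/mL B. subtilis ClpP at pH 8 with the FRET-FV decapeptide, read at 430 nm after 320 nm excitation. The 20-min minus 0-min signal was scaled between DMSO/no-enzyme wells and ADEP (5.8 microM final).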
DT40 TDP1 CPT = DT40-hTDP1 cell growth loss with CPT; chicken DT40 Tdp1-/-;hTDP1 cells + 20 nM CPT, ATP luminescence, 48 h; 420,000 compounds, 12% hits; Potency, µM (doses to about 46.2 µM), usual class: inhibitors; note: nearly all actives have a fitted effect of over 55% in size
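Chicken DT40 Tdp1-/- cells stably complemented with human TDP1 were seeded at 400 cells/well in medium containing 20 nM camptothecin, exposed to pin-transferred compounds, and grown at 37 °C for at least 48 hr. Viability was read as ATP luminescence.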
TDP1 cell noCPT = qHTS for Inhibitors of human tyrosyl-DNA phosphodiesterase 1 (TDP1): qHTS in cells in absence of CPT. DT40 Tdp1-/- hTDP1 cells, no CPT, ATP luminescence, 48 h. 420,000 compounds, 15% hits. Potency, µM (titrated, usually from 46.2 µM), actives largely listed as inhibitors. AID 686978, 2013; note: nearly all actives have a fitted effect of over 55% in size
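Seeded 400 DT40-hTDP1 cells/well (vehicle DMSO, no 20 nM CPT); pinned compounds; ≥48 hr at 37 °C; CellTiter-Glo luminescence as viability measure.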
D3 antag = antagonists of human D3 dopamine receptor | P35462 | D3R cells, DiscoveRx beta-arrestin luminescence, antagonist mode; active compounds read low | max response, negative = inhibition, % | 360,000 compounds, 2.5% hits | AID 652054; in the data active = max response below about -50%; inconclusive = no clear call, values can overlap the other calls
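Cells plated overnight at 1500 cells/well, then exposed to library compounds with dopamine controls for 90 minutes at 37 degrees C. DiscoveRx reagent added for 30–60 minutes at room temperature; luminescence read, quantitative HTS format.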
Large screens that a line does not name were inactive. Compounds with a hit are over-represented: about 21% of the library has one in this group of screens. Unless noted, calls come from the whole dose curve; as a rule, active = well fitted inhibition curve with a large enough effect; inconclusive = small, poorly fitted or top-dose-only effect; inactive = flat fitted curve, though single readings scatter.

CN(C)N=C1c2cc(S(=O)(=O)N(C)C)ccc2-c2ccc(S(=O)(=O)N(C)C)cc21	DT40 TDP1 CPT 4.6µM, TDP1 cell noCPT 2.9µM, D3 antag inconclusive
O=C(Cn1c(O)c(/C=C2\C=Nc3ccccc32)sc1=O)N1CCOCC1	TDP1 cell noCPT inconclusive
COc1ccc(NC(=O)C(NC(=O)/C=C\c2ccc3c(c2)OCO3)c2ccc(C)cc2)cc1 (centres undefined)	none (no result: IL-1B inflam inh, D3 antag)
Cn1c(=O)c2c(ncn2CC(=O)OCC(=O)c2ccc(OC(F)F)cc2OC(F)F)n(C)c1=O	none
Cc1ccc2[nH]c(=O)c(CN(Cc3nnnn3C3CCCC3)C3CCCCC3)cc2c1	none
CC(C)(C)OC(=O)N1CCC(NC(=O)c2[nH]c(C(F)(F)F)nc2-c2ccccc2)CC1	TDP1 cell noCPT inconclusive
COc1cc(/C=C/C(=O)OCC(=O)NC(=O)NC23CC4CC(CC(C4)C2)C3)ccc1OCC#N	IL-1B inflam inh inconclusive, DT40 TDP1 CPT inconclusive, TDP1 cell noCPT 21µM, D3 antag -53
COc1ncc2nc(-c3cc(F)cc(F)c3)c(=O)n(Cc3cccs3)c2n1	none (no result: D3 ag, IL-1B inflam inh, ClpP mod, D3 antag)
COC(=O)CCCC1=CC2=C(c3ccccc3)C(=O)C(C)(OC(=O)C3CCCC3)C(=O)C2=CN1C1CCCC1 (centres undefined)	DT40 TDP1 CPT inconclusive, TDP1 cell noCPT 16.4µM
COc1ccccc1CNC(=O)CNCCc1ccc(OC)c(OC)c1	IL-1B inflam inh inconclusive, DT40 TDP1 CPT inconclusive
CCOC(=O)n1c(=O)[nH]c2ccc(Br)cc21	TDP1 cell noCPT 18µM (no result: ClpP mod)
Cc1ccc(CN2C(=O)c3ccccc3C2c2nnnn2-c2ccc3c(c2)OCCO3)cc1 (centres undefined)	DT40 TDP1 CPT inconclusive, TDP1 cell noCPT 16µM
CC(=O)N=c1sccn1CC(O)c1ccccc1 (centres undefined)	none
C[C@H](CO)N1C[C@H](C)[C@@H](CN(C)Cc2ccccn2)Oc2ncc(Br)cc2C1=O	none
COC(=O)C(Cc1ccc(O)cc1)NC(=O)NC12CC3CC(CC(C3)C1)C2 (centres undefined)	IL-1B inflam inh -63, TDP1 cell noCPT inconclusive
CCOc1cc(/C=C/C(=O)OCC(=O)NCC2CCCO2)cc(Cl)c1OC (centres undefined)	none (no result: ClpP mod)
O=C1C(c2ccc(C(F)(F)F)cc2)=C(Nc2ccc(Cl)cc2)c2ccccc21	DT40 TDP1 CPT 16µM, TDP1 cell noCPT 12µM (no result: IL-1B inflam inh, D3 antag)
O=[N+]([O-])c1cc(-c2nc(-c3ccncc3)no2)ccc1Cl	IL-1B inflam inh -118, ClpP mod inconclusive, DT40 TDP1 CPT 10µM, TDP1 cell noCPT inconclusive
COc1ccc(-c2nc(N)nc(N)n2)c(O)c1	DT40 TDP1 CPT 15µM, TDP1 cell noCPT 16µM
CCN(C)C1CN(Cc2cn(Cc3ccc(C)cc3)nn2)S(=O)(=O)C1 (centres undefined)	none
CC(Oc1ccc2c(-c3ccccc3)cc(=O)oc2c1)C(=O)NCC(O)c1ccccc1 (centres undefined)	DT40 TDP1 CPT inconclusive, TDP1 cell noCPT inconclusive
c1ccc(C2=NNC(c3ccccn3)=NN2)nc1	IL-1B inflam inh inconclusive, DT40 TDP1 CPT 9.2µM, TDP1 cell noCPT 9.2µM
CCOC(=O)CC1COCCN1C(=O)c1ccc2oc(Cc3ccccc3)nc2c1 (centres undefined)	ClpP mod inconclusive
Cc1c(Br)c([N+](=O)[O-])nn1CC(=O)NC1CCCCCC1	none
COc1ccccc1N1CCN(C(=O)c2sc3nc(-c4ccc(F)cc4)cn3c2C)CC1	IL-1B inflam inh inconclusive, DT40 TDP1 CPT 23µM, TDP1 cell noCPT 16µM
Cc1ccccc1NC(=S)N(Cc1ccccc1)Cc1cccnc1	IL-1B inflam inh -60 (no result: ClpP mod)
COc1cccc(NC(=O)C2(C)CCN2Cc2ccc(OC)c3ccccc23)c1 (centres undefined)	ClpP mod inconclusive, DT40 TDP1 CPT inconclusive

Assay outcomes deposited in PubChem BioAssay by National Center for Advancing Translational Sciences (NCATS).
